CYP2C9 act: CYP2C9 (human) activation. P11712. recombinant CYP2C9, luciferin-H conversion, luminescence; hits give high values; factor 1 = untreated enzyme, 0 = blocked. activation factor at 5 µM. hit rate 1.4% among 96,000. AID 1024;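 active = activation factor of 2 or more for CYP2C9 at a 5 µM dose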
Measles CPE: protection of cells from measles virus; Measles virus-infected cells, CPE protection, absorbance; protection (pct of control), % at 4 µM; hit rate 1.5% among 140,000; AID 841; in the data active = protection mostly above about 24%, no sharp cut-off; inactive = mostly below about 26%
CYP2C9 inhib: blocks human cytochrome P450 2C9; P11712; CYP2C9 Supersomes, luciferin-H conversion, luminescence; inhibition, % at 5 µM; hit rate 20% among 96,000;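 active = blocking of liver enzyme CYP2C9 beyond about 50% at 5 µM, limit read from the data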
CYP2C19 act: increases human CYP2C19 enzyme activity. recombinant CYP2C19, luciferin-H EGE luminescence; hits give high values; 0 = fully inhibited enzyme, 1 = untreated enzyme. AID 1025. 96,000 tested, under 10 active. activation factor at 5 µM;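 active = activation factor of at least 2 at 5 µM in the primary screen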
Target sequence (P33261 whole entry, looked up): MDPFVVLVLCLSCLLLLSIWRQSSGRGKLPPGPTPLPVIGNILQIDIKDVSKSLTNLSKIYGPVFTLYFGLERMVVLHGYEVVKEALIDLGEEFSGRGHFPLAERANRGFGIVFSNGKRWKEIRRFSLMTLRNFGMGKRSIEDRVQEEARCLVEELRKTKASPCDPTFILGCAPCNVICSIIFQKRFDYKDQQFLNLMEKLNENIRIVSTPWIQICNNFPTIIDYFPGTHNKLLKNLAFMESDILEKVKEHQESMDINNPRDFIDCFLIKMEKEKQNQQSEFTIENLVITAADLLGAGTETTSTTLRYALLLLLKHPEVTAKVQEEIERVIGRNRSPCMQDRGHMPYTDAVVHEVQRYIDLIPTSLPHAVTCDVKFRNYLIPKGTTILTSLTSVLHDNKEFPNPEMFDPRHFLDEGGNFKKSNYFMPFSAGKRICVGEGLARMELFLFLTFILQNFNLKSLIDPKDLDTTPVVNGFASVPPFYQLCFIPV
CYP2C19 inhib: inhibitors of human CYP2C19 | P33261 | CYP2C19 Supersomes, luciferin-H EGE luminescence, 30 min | inhibition, % at 5 µM | hit rate 21% among 96,000 | AID 778;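 active = CYP2C19 inhibition above a set limit at 5 µM in the primary screen, cut at about 50% in these data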
Numbers stand for hits; 0 = inactive; - = no result shown. Hits are enriched below; roughly 22% of the tested compounds scored in any of these assays.

SMILES | CYP2C9 act | Measles CPE | CYP2C9 inhib | CYP2C19 act | CYP2C19 inhib
CN(C)c1ccc(Nc2nc(-c3cccnc3)cs2)cc1 | 0 | 0 | 0 | 0 | 81
COC(=O)Nc1ccc(S(=O)(=O)N2CCCc3ccccc32)cc1 | 0 | 0 | 0 | 0 | 0
CCCCOc1ccc(S(=O)(=O)NCc2csc(C)n2)cc1 | 0 | 0 | 0 | 0 | 0
CCOc1cc(C)c(S(=O)(=O)Nc2ccc(F)cc2)cc1C | 0 | 0 | 97 | 0 | 100
CCCNC(=O)CN(CCc1ccccc1)S(C)(=O)=O | 0 | 0 | 0 | 0 | 76
c1coc(CNc2ncnc3sc4c(c23)CCCCC4)c1 | 0 | 0 | 93 | 0 | 87
N#Cc1c(-c2ccc(Br)cc2)cc(-c2cccnc2)nc1N | - | 0 | - | - | -
O=C(Nc1ccncc1)Nc1ccc(F)cc1F | 0 | 0 | 83 | 0 | 97
CCOC(=O)c1c(C)oc2ccc(OCC(=O)C(C)(C)C)cc12 | 0 | 0 | 71.6 | 0 | 65.4
Cc1cc2oc(C(=O)N(Cc3ccco3)C3CCS(=O)(=O)C3)cc(=O)c2cc1Cl (stereo not drawn) | 0 | 0 | 0 | 0 | 0
CC(C)Oc1ccc(C(=O)Nc2ccc(N3CCCCC3)cc2)cc1 | - | 0 | - | - | -
O=C(CSc1ccc2c(c1)OCCO2)Nc1cccc(S(=O)(=O)N2CCCCC2)c1 | - | 0 | - | - | -
O=C(CCCn1c(=O)[nH]c2ccsc2c1=O)NCc1cccs1 | 0 | 0 | 0 | 0 | 0
COc1ccc(N(CC(=O)NCc2ccco2)S(C)(=O)=O)cc1OC | 0 | 0 | 0 | 0 | 83
O=C(CN1C(=O)c2ccccc2C1=O)Nc1ccccc1C(=O)N1CCCC1 | 0 | 0 | 0 | 0 | 0
O=C(CNC(=O)Cc1ccccc1)NCC(=O)OCC(=O)c1ccc(Cl)cc1 | - | 0 | - | - | -
COc1ccc(S(=O)(=O)Cc2ccc(C(=O)NCc3cccs3)o2)cc1 | 0 | 0 | 60 | 0 | 0
COc1cccc(OCCOc2c(OC)cccc2OC)c1 | 0 | 0 | 0 | 0 | 95
CCOC(=O)c1cc(-c2ccccc2)sc1NC(=O)c1ccc(OC)c(OC)c1 | - | 0 | - | - | -
Cn1c(=O)c2c(nc(SCC(=O)NC34CC5CC(CC(C5)C3)C4)n2C)n(C)c1=O | 0 | 0 | 0 | 0 | 0
CCCCn1nnnc1SCC(=O)Nc1ccc2c(c1)OCO2 | 0 | 0 | 70 | 0 | 0
CSc1nc(N(C)NC(=O)c2ccc(F)cc2)c2ccccc2n1 | 0 | 0 | 0 | 0 | 0
C=CCN1CC(c2nc3ccccc3n2CCOc2ccccc2)CC1=O (stereo not drawn) | 0 | 0 | 72.7 | 0 | 59.8
C=CCSC1=C(C#N)C(c2ccccc2OCC)CC(=O)N1 (stereo not drawn) | 0 | 0 | 71 | 0 | 93
Cc1ccc(C)c(N2CCN(C(=O)Cn3cccc3)CC2)c1 | 0 | 0 | 0 | 0 | 0
SMILES | CYP2C9 act | Measles CPE | CYP2C9 inhib | CYP2C19 act | CYP2C19 inhib
COCC(=O)N1CCCc2ccccc21 | 0 | 0 | 0 | 0 | 0
CCCCC(=O)Nc1ccc(C(=O)OC2CCCCC2)cc1 | 0 | 0 | 91.4 | 0 | 74.4
N#Cc1ccc(-c2ccc(OCC(O)Cn3nnc4ccccc43)cc2)cc1 (stereo not drawn) | - | 0 | - | - | -
CCC(=O)Nc1nnc(-c2ccc(OC)cc2)o1 | 0 | 0 | 0 | 0 | 0
NC(=O)CC(O)c1cccc(Cl)c1 (stereo not drawn) | 0 | 0 | 0 | 0 | 0
CCn1c2ccccc2c2nnc(SCC(=O)NCc3cccs3)nc21 | 0 | 0 | 0 | 0 | 96
CC(C)(C)NC(=S)NCc1ccco1 | - | 0 | - | - | -
CCC(C)NC(=O)c1cc(-c2ccccc2O)on1 (stereo not drawn) | 0 | 0 | 0 | 0 | 0
CCNc1ccc(C(=O)OCC)cc1NC(=O)c1cccc(S(=O)(=O)N2CCOCC2)c1 | 0 | 0 | 57.5 | 0 | 0
COc1ccc(Cl)cc1C(=O)NNC(=O)c1cccc(S(=O)(=O)N(C)C)c1 | - | 73 | - | - | -
CC(C)CCNC(=O)CNC(=S)N(Cc1ccccc1)Cc1cccnc1 | - | 0 | - | - | -
Nc1nc2sc3c(c2c(=O)s1)CCCC3 | 0 | 0 | 80.0 | 0 | 0
COC(=O)CC(NC(=O)c1ccco1)c1ccc(C(C)C)cc1 (stereo not drawn) | 0 | 0 | 0 | 0 | 0

Source: PubChem BioAssay
